The text below walks through data of PubChem BioAssay (Tox21).

The nature of experiment [1]: qHTS assay to identify small molecule antagonists of the estrogen related receptor (ERR) signaling pathway - cell viability counter screen (AID 1224818). Also: series mostly up to about 46 µM. The essentials:
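Cytotoxicity check run alongside the ERR antagonist screen: cells exposed to test compounds 17.5 h at 37 C, viability taken as CellTiter-Fluor fluorescence intensity.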
A general note: In qHTS, concentration-response curves come from the screen itself.

A short description of experiment [2]: qHTS assay to identify small molecule antagonists of the estrogen related receptor (ERR) signaling pathway (AID 1224819; also: nearly all actives have a fitted effect of over 50% in size; also: potency is read from the fitted curve at half-maximal effect). The essentials: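 ERR reporter cells were plated at 2,000 cells/well and left 6 h at 37 C/5% CO2 before pin-tool transfer of compounds in DMSO. After 18 h at 37 C, One-Glo was added and luminescence was read 30 min later at room temperature.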

Experiment [3] can be described thus: qHTS assay to identify small molecule agonists of the estrogen related receptor (ERR) signaling pathway (AID 1224820). The essentials:
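An ERR cell line provided by NTP was seeded at 2,000 cells per well and allowed to settle for 6 h before compounds in DMSO were added. After 18 h at 37 C, luciferase activity was measured by One-Glo luminescence.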

Experiment [4] in a line: qHTS assay to identify small molecule antagonists of the estrogen related receptor signaling pathway with the pleiotropic PPARgamma coactivator (PGC) cell viability counter screen (AID 1224822;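 also: series mostly up to about 46 µM; viability read after 17.5 h compound exposure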). The essentials: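 Viable cell signal (CellTiter-Fluor, 30 min, 37 C/5% CO2) was measured in PGC/ERR cells after a 17.5 h compound incubation.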
Experiment [5] in a line: qHTS assay to identify small molecule agonists of the estrogen related receptor signaling pathway with the pleiotropic PPARgamma coactivator (PGC) (AID 1224823). The essentials:
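Compounds dissolved in DMSO are added by pin tool to PGC/ERR cells that have settled for 6 h, and incubation continues 18 h at 37 C. Reporter output is measured as One-Glo luminescence.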

In experiment [6] the test system is estrogen-related receptor alpha (ERRalpha) with PGC-1alpha coactivator, human. Nature of the experiment: qHTS assay to identify small molecule antagonists of the estrogen related receptor signaling pathway with the pleiotropic PPARgamma coactivator (PGC) (AID 1224821; calls by dose curve;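 also: series mostly up to about 46 µM; lower luminescence signal means antagonism of PGC/ERR signalling; nearly all actives have a fitted effect of over 50% in size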). The essentials: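 A PGC/ERR cell line supplied by NTP is seeded, allowed 6 h at 37 C, and treated with test compounds in DMSO for 18 h. Signal is then measured as luciferase luminescence using One-Glo.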

Results filed as inconclusive are left out. Values without a mark were called inactive. Active and inactive are the calls of the source. Unless noted, calls follow the shape of the dose curve; as a rule, active = well fitted curve in the direction sought with a large enough effect in the repeat runs; inconclusive = weak or mixed curves; inactive = no such curve, though single readings can be large; an effect the other way counts as inactive or inconclusive.

Consider `COc1ccc2c(c1)C13CCCCC1C(C2)N(C)CC3` (stereo unspecified), for which the Potency entry in experiment [1], in experiment [2], in experiment [3], in experiment [4] and in experiment [5] was “inactive” throughout.

On to `CCOC(=O)c1ncn2c1[C@@H]1CCCN1C(=O)c1cc(OC)ccc1-2`, for which the Potency result in experiment [1], in experiment [2], in experiment [3], in experiment [6], in experiment [4] and in experiment [5] was “inactive” in each case.

For `C[C@]12CCC3C(CC[C@H]4C[C@H](O)CC[C@]34C)C1CC[C@@H]2C(=O)CO` (stereo partly specified), the Potency entry in experiment [1], in experiment [3], in experiment [6], in experiment [4] and in experiment [5] was “inactive” throughout.

For `NCCc1c[nH]c2ccccc12`, the Potency entry in experiment [1], in experiment [2], in experiment [3], in experiment [6], in experiment [4] and in experiment [5] was “inactive” in each case.

Take `CC(N)Cc1c[nH]c2ccc(OCc3cccs3)cc12` (stereo unspecified): the Potency entry in experiment [1], in experiment [2], in experiment [3], in experiment [6] and in experiment [5] was “inactive” in each case.

Turning to `C[C@]12Cc3cn4c(nc3C=C1CCC1C2CC[C@@]2(C)[C@H]1CC[C@@]2(O)C#N)nc1ccccc14` (stereo partly specified), the Potency entry in experiment [1], in experiment [3] and in experiment [5] was “inactive” in each case. Moreover, the Potency in experiment [2] is 10.6 µM (active).
